A number with no mark means an inactive call.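 How the source made its calls, unless noted: active means RAM network inhibition above 8.4% in each of two replicates, 3 SD over the compound average; inconclusive means above 8.4% inhibition in only one replicate; inactive means 8.4% inhibition or less in each replicate.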
Assay: inhibitors of the yeast RAM network, pilot screen, dse1pr::URA3 reporter, 5-FOA selection (AID 869;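 active means inhibition over a set limit, the all-compound mean plus 3 SD, in both replicate runs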;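 further: 0% = DMSO wells with no growth and 100% = 10 µM 1-NA-PP1 with full growth; RAM network block rescues cells from 5-FOA so hits raise OD615 growth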)
Details: S. cerevisiae dse1pr::URA3 5-FOA growth, OD615, 2 d; at 10 µM; active compounds read high; strain carries analog-sensitive mutant Cbk1 kinase

Row | SMILES | inhibition
1 | CCCCS(=O)(=O)/C=C\C=C/S(=O)(=O)CCCC | -0.535%
2 | O=C1C(C=NCc2cccnc2)=C(O)c2ccccc21 | 1.67%
3 | O=C(Nc1ccccc1)C1CC(=O)N(C2CCCCC2)C1 (stereo not drawn) | 1.58%
4 | CC(=O)NC(CCS(C)(=O)=O)C(=O)Nc1cc(Cl)ccc1Cl (stereo not drawn) | 2.08%
5 | Cc1csc(NC(=O)C(CC(C)C)NS(=O)(=O)c2ccc3c(c2)oc(=O)n3C)n1 (stereo not drawn) | 1.33%
6 | CCOC(=O)N1CCN(c2c(N3CCOCC3)c(=O)c2=O)CC1 | 2.57%
7 | CC(=NCCc1ccccc1)C1=C(O)COC1=O | 0.87%
8 | CCOC(=O)C1=C(C)NC(=O)NC1c1ccc(C)o1 (stereo not drawn) | 0.345%
9 | Nc1c(C(=O)CCC(=O)O)oc2ccc(Cl)cc12 | 0.635%
10 | CCOc1ccc(-c2nnc3ccc(SCC(=O)N4CCCCC4)nn23)cc1 | 2.06%
11 | O=C(CC1SC(=Nc2ccccc2)N(CCCCO)C1=O)NCc1ccccc1 (stereo not drawn) | 0.065%
12 | COc1ccc(C)cc1NC(=O)c1cnc2scc(C)n2c1=O | 3.21%
13 | COc1ccc(OCc2nnc3n2N=C(c2ccc(OC)cc2)CS3)cc1 | 2.15%
14 | O=C(Nc1nnc(-c2ccc(F)cc2)o1)c1ccco1 | 1.46%
15 | CC(=O)Nc1c2c(nn1-c1cccc(Cl)c1)CS(=O)C2 (stereo not drawn) | 1.38%
16 | Cc1cc(NCc2ccco2)nc2cc(O)ccc12 | 1.35%
17 | Cc1nnc(NC(=O)CSc2nnc(CNC(=O)c3ccccc3)n2-c2ccccc2)s1 | 3%
18 | COc1ccc(N2Cc3cccc(C(=O)N4CCN(C(=O)c5ccco5)CC4)c3C2=O)cc1 | 2.62%
19 | O=C(Nc1nc(-c2cccs2)cs1)c1ccc(S(=O)(=O)N2CCCCC2)cc1 | 1.4%
20 | CN1CCN(C(=O)C2CCC(CNS(=O)(=O)c3cccc4cccnc34)CC2)CC1 (stereo not drawn) | 1.58%

Row | SMILES | inhibition
21 | CCOc1ccc(CC(=O)Nc2c(C(N)=O)oc3ccc(Br)cc23)cc1OCC | 2.49%
22 | CCC(C)(C(=O)NC1CCCCC1)N(Cc1ccco1)C(=O)CNC(=O)c1ccccc1 (stereo not drawn) | 0.145%
23 | COC(=O)c1nc2cc(C)ccn2c1F | 2.7%
24 | CN(CC(=O)N1CCCCCC1)S(=O)(=O)c1cccc2cccnc12 | 2.14%
25 | CN(C)c1nc(Oc2ccc(/C=N/O)cc2)nc(N(C)C)n1 | 1.58%
26 | COc1ccc(Br)cc1S(=O)(=O)N1CCN=C1C | 0.79%
27 | COc1ccc(COC(=O)C2=C(C)NC(=O)NC2c2ccc(O)c(OC)c2)cc1 (stereo not drawn) | 0.34%
28 | COc1ccc(-c2nc(Cn3c(SCc4cccc(F)c4)nc4ccncc43)c(C)o2)cc1OC | 1%
29 | COc1ccc(-c2nnc(COc3ccc4ccccc4c3)o2)cc1OC | 1.22%
30 | O=C(Cn1ncc2c1-c1ccccc1OC2)Nc1ccc(S(=O)(=O)N2CCCCC2)cc1 | 0.655%
31 | CCNS(=O)(=O)c1ccc(NC(=O)c2cccnc2)cc1 | 1.61%
32 | CCCCCCSc1nc2c(c(=O)[nH]c(=O)n2C)n1C | 0.395%
33 | CCOC(=O)C1=C(C)Nc2nc(C)nn2C1c1ccc(C)cc1 (stereo not drawn) | 1.9%
34 | COc1cc(C)c(S(=O)(=O)NCc2ccc3c(c2)OCO3)cc1C | -0.055%
35 | O=C(Oc1ccnc2cc(Cl)ccc12)N1CCOCC1 | 1.1%
36 | CCC(Sc1nccn1C)C(=O)Nc1nnc(C)s1 (stereo not drawn) | 1.58%
37 | c1ccc(Oc2nc(Oc3ccccc3)nc(N3CCOCC3)n2)cc1 | 0.355%
38 | O=C(Nc1ccc(Oc2ccccc2)cc1)c1cnc2n(c1=O)CCS2 | 3.62%
39 | Nc1c(C(=O)NCc2ccccc2)nnn1Cc1ccc(F)cc1 | 1.8%

Assay: RAM signaling pathway blockade in yeast – S. cerevisiae, Pdr1DBD-CYC8 efflux-inhibited sensitized strain, primary screen (AID 1298);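 further: 0% = DMSO untreated cells without growth and 100% = 10 µM 1-NA-PP1 full growth; higher means more yeast growth rescued from 5-FOA killing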
Details: S. cerevisiae cbk1-as DSE1-URA3 strain, 5-FOA growth OD615, 2 d; at 50 µM; active compounds read high

Row | SMILES | RAM network inhibition
40 | CCCCS(=O)(=O)/C=C\C=C/S(=O)(=O)CCCC | -3.06%
41 | O=C1C(C=NCc2cccnc2)=C(O)c2ccccc21 | 2.36%
42 | O=C(Nc1ccccc1)C1CC(=O)N(C2CCCCC2)C1 (stereo not drawn) | 3.42%
43 | CC(=O)NC(CCS(C)(=O)=O)C(=O)Nc1cc(Cl)ccc1Cl (stereo not drawn) | 2.67%
44 | Cc1csc(NC(=O)C(CC(C)C)NS(=O)(=O)c2ccc3c(c2)oc(=O)n3C)n1 (stereo not drawn) | 2.74%
45 | CCOC(=O)N1CCN(c2c(N3CCOCC3)c(=O)c2=O)CC1 | -0.73%
46 | CC(=NCCc1ccccc1)C1=C(O)COC1=O | 2.27%
47 | CCOC(=O)C1=C(C)NC(=O)NC1c1ccc(C)o1 (stereo not drawn) | 2.74%
48 | Nc1c(C(=O)CCC(=O)O)oc2ccc(Cl)cc12 | 5.46%
49 | CCOc1ccc(-c2nnc3ccc(SCC(=O)N4CCCCC4)nn23)cc1 | 1.25%
50 | O=C(CC1SC(=Nc2ccccc2)N(CCCCO)C1=O)NCc1ccccc1 (stereo not drawn) | 5.21%
51 | COc1ccc(C)cc1NC(=O)c1cnc2scc(C)n2c1=O | 3.95%
52 | COc1ccc(OCc2nnc3n2N=C(c2ccc(OC)cc2)CS3)cc1 | 7.82%
53 | O=C(Nc1nnc(-c2ccc(F)cc2)o1)c1ccco1 | 0.1%
54 | CC(=O)Nc1c2c(nn1-c1cccc(Cl)c1)CS(=O)C2 (stereo not drawn) | 0.11%
55 | Cc1cc(NCc2ccco2)nc2cc(O)ccc12 | 1.95%
56 | Cc1nnc(NC(=O)CSc2nnc(CNC(=O)c3ccccc3)n2-c2ccccc2)s1 | 3.59%
57 | COc1ccc(N2Cc3cccc(C(=O)N4CCN(C(=O)c5ccco5)CC4)c3C2=O)cc1 | 3.36%
58 | O=C(Nc1nc(-c2cccs2)cs1)c1ccc(S(=O)(=O)N2CCCCC2)cc1 | 4.06%
59 | CN1CCN(C(=O)C2CCC(CNS(=O)(=O)c3cccc4cccnc34)CC2)CC1 (stereo not drawn) | 0.46%

Row | SMILES | RAM network inhibition
60 | CCOc1ccc(CC(=O)Nc2c(C(N)=O)oc3ccc(Br)cc23)cc1OCC | 0.56%
61 | CCC(C)(C(=O)NC1CCCCC1)N(Cc1ccco1)C(=O)CNC(=O)c1ccccc1 (stereo not drawn) | 6.49%
62 | COC(=O)c1nc2cc(C)ccn2c1F | 0.79%
63 | CN(CC(=O)N1CCCCCC1)S(=O)(=O)c1cccc2cccnc12 | -1.18%
64 | CN(C)c1nc(Oc2ccc(/C=N/O)cc2)nc(N(C)C)n1 | 2.8%
65 | COc1ccc(Br)cc1S(=O)(=O)N1CCN=C1C | -0.12%
66 | COc1ccc(COC(=O)C2=C(C)NC(=O)NC2c2ccc(O)c(OC)c2)cc1 (stereo not drawn) | 1.52%
67 | COc1ccc(-c2nc(Cn3c(SCc4cccc(F)c4)nc4ccncc43)c(C)o2)cc1OC | 3.81%
68 | COc1ccc(-c2nnc(COc3ccc4ccccc4c3)o2)cc1OC | 8.07%
69 | O=C(Cn1ncc2c1-c1ccccc1OC2)Nc1ccc(S(=O)(=O)N2CCCCC2)cc1 | 4.53%
70 | CCNS(=O)(=O)c1ccc(NC(=O)c2cccnc2)cc1 | 6.74%
71 | CCCCCCSc1nc2c(c(=O)[nH]c(=O)n2C)n1C | 1.1%
72 | CCOC(=O)C1=C(C)Nc2nc(C)nn2C1c1ccc(C)cc1 (stereo not drawn) | -0.2%
73 | COc1cc(C)c(S(=O)(=O)NCc2ccc3c(c2)OCO3)cc1C | -0.06%
74 | O=C(Oc1ccnc2cc(Cl)ccc12)N1CCOCC1 | 7.61%
75 | CCC(Sc1nccn1C)C(=O)Nc1nnc(C)s1 (stereo not drawn) | 1.93%
76 | c1ccc(Oc2nc(Oc3ccccc3)nc(N3CCOCC3)n2)cc1 | 8.11%
77 | O=C(Nc1ccc(Oc2ccccc2)cc1)c1cnc2n(c1=O)CCS2 | 8.2%
78 | Nc1c(C(=O)NCc2ccccc2)nnn1Cc1ccc(F)cc1 | 3.21%
